CIT2 TOR yeast = modulators of CIT2-GFP expression in yeast, primary screen, S. cerevisiae, GFP fusion, multiplex flow cytometry, MLPCN library; GFP response vs DMSO, % at 10 µM; actives 0.065% (n = 320,000); S. cerevisiae CIT2-GFP strain, 3 h; 100 means same as DMSO wells;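 active means GFP response relative to DMSO above a set limit, near the screen mean plus 3 SD, cut at about 150% in these data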;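 further: ratio of well median GFP fluorescence to mean of DMSO wells on the plate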
AGP1-GFP MLPCN = modulators of AGP1-GFP expression in yeast TOR pathway, primary screen, cell-based, multiplex flow cytometry, S. cerevisiae, MLPCN library. 3 h; GFP as percent of DMSO wells. GFP response vs DMSO, % at 10 µM. actives 0.02% (n = 320,000). AID 2066, 2009;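 active means GFP response relative to DMSO above a set limit, near screen average plus 3 SD, cut at about 150% in these data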;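 further: median GFP channel fluorescence of the gated AGP1 strain per well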
RPL19A TOR yeast = RPL19A-GFP expression modulators in yeast, primary screen, cell-based, S. cerevisiae, multiplex flow cytometry, MLPCN; S. cerevisiae RPL19A-GFP strain, 3 h; hits give low values; AID 2025, 2009; actives 0.3% (n = 330,000); percent response vs DMSO, % at 10 µM;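 active means percent response vs DMSO below 50%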;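 further: median channel GFP fluorescence of the barcoded RPL19A-GFP strain; ratio of sample median GFP to plate DMSO average so 100% = DMSO; lower means less RPL19A-GFP as with rapamycin TOR inhibition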
LAP4-GFP MLPCN = modulators of LAP4-GFP expression in yeast, primary screen, S. cerevisiae, multiplex flow cytometry, MLPCN library; 3 h; median GFP as percent of DMSO wells; actives 0.34% (n = 320,000); GFP response vs DMSO, % at 10 µM; AID 2023, 2009;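 active means GFP response vs DMSO above a set limit, about the screen mean plus 3 SD, cut at about 150% in these data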
MEP2-GFP yeast = modulators of MEP2-GFP levels in yeast, primary screen, S. cerevisiae, multiplex flow cytometry, MLPCN library; GFP response vs DMSO, % at 10 µM; actives 0.51% (n = 330,000); S. cerevisiae MEP2-GFP strain, 3 h; 100% = DMSO control level;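 active means GFP response versus DMSO above a set limit, roughly screen mean plus 3 SD, cut at about 180% in these data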;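 further: median GFP fluorescence of the barcode-gated MEP2-GFP cells per well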
LAP4-GFP pick2 = LAP4-GFP expression modulators in yeast, confirmation, cell-based, second cherry pick, flow cytometry; shares compounds with LAP4-GFP MLPCN; GFP response vs DMSO, % at 10 µM; actives 20% (n = 590); AID 2621, 2010; S. cerevisiae LAP4-GFP strain, 3 h;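 active means GFP signal as percent of the solvent control above about 150%, meaning raised reporter expression, limit read from the data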;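 further: ratio of well median GFP fluorescence to plate DMSO mean so 100% = DMSO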
MEP2-GFP pick2 = modulators of MEP2-GFP levels in yeast, confirmation, S. cerevisiae, flow cytometry GFP, second cherry picks; shares compounds with LAP4-GFP MLPCN; S. cerevisiae MEP2-GFP strain, 3 h; GFP response vs DMSO, % at 10 µM; actives 10% (n = 590); AID 2622, 2010;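 active means GFP signal above 150% of the solvent control wells, that is a rise of more than half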;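 further: median channel GFP fluorescence of all gated yeast cells per well; ratio of median GFP to plate DMSO average so 100% = DMSO level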
RPL19A GFP CP2 = RPL19A-GFP modulators in TOR pathway yeast, confirmation, cell-based, S. cerevisiae, flow cytometry, second cherry pick; S. cerevisiae RPL19A-GFP strain, 3 h; hits give low values; 100% means same as DMSO wells; actives 3% (n = 590); GFP response vs DMSO, % at 10 µM; shares compounds with LAP4-GFP MLPCN;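 active means under 65% GFP response relative to DMSO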;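 further: median GFP channel fluorescence per well over the all cells gate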
CIT2-GFP pick2 = modulators of CIT2-GFP expression in yeast, confirmation, flow cytometry, second cherry pick, single plex | S. cerevisiae CIT2-GFP strain, 3 h; DMSO control wells read 100% | AID 2624, 2010 | actives 8% (n = 590) | shares compounds with LAP4-GFP MLPCN | GFP response vs DMSO, % at 10 µM;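 active means GFP response vs DMSO above about 150%, limit read from the data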;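 further: median green fluorescence per well over all gated yeast cells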
AGP1 GFP CP2 = AGP1-GFP expression modulators, hit retest, confirmation, cell-based, flow cytometry, S. cerevisiae, cherry pick set 2 | S. cerevisiae AGP1-GFP strain, 3 h | 590 tested, under 10 active | percent response vs DMSO, % at 10 µM | shares compounds with LAP4-GFP MLPCN;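 active means over 150 percent of DMSO response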;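 further: median GFP channel fluorescence over all cells without mother daughter split; sample median GFP divided by mean DMSO control so 100% equals DMSO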
s288c autofluor = compound autofluorescence in yeast s288c, dose response, artefact control for yeast TOR pathway GFP screen, s288c strain; shares compounds with LAP4-GFP MLPCN; 610 tested, under 10 active; fluorescence change (kMESF span) at 33 µM; S. cerevisiae s288c, 520 nm autofluorescence, flow cytometry, 3 h; hits give high values; zero means same as solvent-only cells;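 active means fluorescence span over the dose series, or activity score, above about 33, limit read from the data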
s288c autofl DR = autofluorescence of compounds in yeast s288c, dose response, artefact control for yeast TOR pathway GFP screen, primary hits, KU SAR, s288c parental | S. cerevisiae s288c parental, compound autofluorescence, flow cytometry, 3 h | shares compounds with LAP4-GFP MLPCN | 110 tested, under 10 active | AID 488829, 2010 | fluorescence change (span) at 33 µM;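 active means fluorescence change span, or the activity score built from it, above 25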
TORC1 bypass = wild-type yeast growth inhibition sparing TORC1 bypass cells, mechanism study for yeast TOR pathway GFP screen, BY4741 wild type, TORC1 bypass strain; shares compounds with LAP4-GFP MLPCN; S. cerevisiae BY4741 spot growth rating, 48-72 h; hits give low values; growth rating (0-3) at 30 µM; 120 tested, under 10 active; AID 504456, 2011;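 active means growth rating at most 1 for wild type yeast while the TORC1 bypass strain still grows fully, rated 3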
Numbers without * were called inactive. A selection: hits, their analogues and other compounds. The true share with any hit is near 0.93%.

Results for COc1ccc(/C=C2\C(=O)ON=C2c2ccccc2)cc1 ?
CIT2 TOR yeast: 88; AGP1-GFP MLPCN: 72; RPL19A TOR yeast: 90; LAP4-GFP MLPCN: 168*; MEP2-GFP yeast: 74; LAP4-GFP pick2: 160*; MEP2-GFP pick2: 115; RPL19A GFP CP2: 78; CIT2-GFP pick2: 104; AGP1 GFP CP2: 86; s288c autofluor: 0.3

Results for O=C(Nc1cc([N+](=O)[O-])ccc1N1CCCC1)c1cccs1 ?
CIT2 TOR yeast: 87; AGP1-GFP MLPCN: 94; RPL19A TOR yeast: 108; LAP4-GFP MLPCN: 115; MEP2-GFP yeast: 107

How did CC(=O)c1cc2c(cc1NS(=O)(=O)c1ccccc1C)OCO2 do in these assays?
CIT2 TOR yeast: 97; AGP1-GFP MLPCN: 92; RPL19A TOR yeast: 99; LAP4-GFP MLPCN: 92; MEP2-GFP yeast: 101

Results for N#C/C(=C/c1ccc(N2CCCCC2)o1)c1cccc(F)c1 ?
CIT2 TOR yeast: 94; AGP1-GFP MLPCN: 90; RPL19A TOR yeast: 102; LAP4-GFP MLPCN: 152*; MEP2-GFP yeast: 92; LAP4-GFP pick2: 108; MEP2-GFP pick2: 105; RPL19A GFP CP2: 102; CIT2-GFP pick2: 99; AGP1 GFP CP2: 96

What do the screens show for `N#Cc1ccc(C(CC(=O)O)N2Cc3ccccc3C2=O)cc1` (centres undefined)?
CIT2 TOR yeast: 100; AGP1-GFP MLPCN: 98; RPL19A TOR yeast: 98; LAP4-GFP MLPCN: 91; MEP2-GFP yeast: 98

Results for COc1ccccc1NC(=O)CC(=O)c1ccccc1 ?
CIT2 TOR yeast: 100; AGP1-GFP MLPCN: 92; RPL19A TOR yeast: 104; LAP4-GFP MLPCN: 103; MEP2-GFP yeast: 116; LAP4-GFP pick2: 101; MEP2-GFP pick2: 101; RPL19A GFP CP2: 97; CIT2-GFP pick2: 106; AGP1 GFP CP2: 91

Results for Cc1ccc(O)c(C(=O)CC(=O)c2ccccc2Cl)c1 ?
CIT2 TOR yeast: 69; AGP1-GFP MLPCN: 51; RPL19A TOR yeast: 51; LAP4-GFP MLPCN: 74; MEP2-GFP yeast: 111; LAP4-GFP pick2: 104; MEP2-GFP pick2: 102; RPL19A GFP CP2: 99; CIT2-GFP pick2: 109; AGP1 GFP CP2: 97

How did Cc1ccc(CNS(=O)(=O)c2ccc(C)s2)cc1 do in these assays?
CIT2 TOR yeast: 77; AGP1-GFP MLPCN: 92; RPL19A TOR yeast: 99; LAP4-GFP MLPCN: 113; MEP2-GFP yeast: 93

How did CC(=O)c1ccc(N2CCN(C(=O)C3CCN(S(=O)(=O)c4ccc5c(c4)CC(C)N5C(C)=O)CC3)CC2)cc1 (centres undefined) do in these assays?
CIT2 TOR yeast: 90; AGP1-GFP MLPCN: 109; RPL19A TOR yeast: 86; LAP4-GFP MLPCN: 183*; MEP2-GFP yeast: 94; LAP4-GFP pick2: 104; MEP2-GFP pick2: 105; RPL19A GFP CP2: 100; CIT2-GFP pick2: 107; AGP1 GFP CP2: 99

What do the screens show for `O=C1CC(c2ccccc2)=NN1c1nc(-c2ccccc2)cs1`?
CIT2 TOR yeast: 62; AGP1-GFP MLPCN: 40; RPL19A TOR yeast: 63; LAP4-GFP MLPCN: 79; MEP2-GFP yeast: 100; LAP4-GFP pick2: 149; MEP2-GFP pick2: 213*; RPL19A GFP CP2: 81; CIT2-GFP pick2: 145; AGP1 GFP CP2: 77; s288c autofluor: 2.2

Results for Cc1ccc(S(=O)(=O)/N=C(/Nc2ccc(F)cc2F)c2ccc(F)cc2)cc1 ?
CIT2 TOR yeast: 100; AGP1-GFP MLPCN: 90; RPL19A TOR yeast: 99; LAP4-GFP MLPCN: 94; MEP2-GFP yeast: 110

Results for COc1ccc(OC)c2sc(N3CCN(C(=O)c4ccc([N+](=O)[O-])s4)CC3)nc12 ?
CIT2 TOR yeast: 88; AGP1-GFP MLPCN: 86; RPL19A TOR yeast: 95; LAP4-GFP MLPCN: 160*; MEP2-GFP yeast: 106; LAP4-GFP pick2: 136; MEP2-GFP pick2: 143; RPL19A GFP CP2: 97; CIT2-GFP pick2: 147; AGP1 GFP CP2: 99

What do the screens show for `Cc1cc(-c2cc(C(=O)Nc3ccccc3)on2)nc(NC2CCCC2)n1`?
CIT2 TOR yeast: 89; AGP1-GFP MLPCN: 91; RPL19A TOR yeast: 107; LAP4-GFP MLPCN: 116; MEP2-GFP yeast: 99; LAP4-GFP pick2: 110; MEP2-GFP pick2: 103; RPL19A GFP CP2: 106; CIT2-GFP pick2: 101; AGP1 GFP CP2: 98

How did COc1cccc(/C=N/Nc2ccc([N+](=O)[O-])cn2)c1O do in these assays?
CIT2 TOR yeast: 97; AGP1-GFP MLPCN: 99; RPL19A TOR yeast: 97; LAP4-GFP MLPCN: 156*; MEP2-GFP yeast: 113; LAP4-GFP pick2: 161*; MEP2-GFP pick2: 114; RPL19A GFP CP2: 94; CIT2-GFP pick2: 106; AGP1 GFP CP2: 91; s288c autofluor: 0.51

Results for O=C(CCC1CCCN(C(=O)c2cccc(F)c2)C1)N1CCN(c2ccccn2)CC1 (centres undefined) ?
CIT2 TOR yeast: 104; AGP1-GFP MLPCN: 98; RPL19A TOR yeast: 103; LAP4-GFP MLPCN: 96; MEP2-GFP yeast: 102

Screening data deposited in PubChem by NMMLSC.
